# Changes are numbered by the printed parent chain; changes in the protein carry UniProt numbers. In all, about 16,000 sequences were measured (“ka relative to ugcaugu”: median about 0.0091, highest 2% from about 0.032 on). This is one part of a sample in which the highest values are shown more often than they occur.
# T1: RBFOX1 RRM (Homo sapiens, UniProt Q9NWB1 109-208)
# T1 sequence: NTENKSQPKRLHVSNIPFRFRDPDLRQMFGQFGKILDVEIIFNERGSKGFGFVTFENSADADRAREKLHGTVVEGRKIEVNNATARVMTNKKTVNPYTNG
# B1: AUGGUGU (DNA:RNA)
# RNA: GGGAGACCGGAAUUCAGAUUGUCCAUGGUGUUUAAAUCCCGUCGUAGCCACCA
# DNA 1: CAATCTGAATTCCGGTCTCCC
# DNA 2: TGGTGGCTACGACGGGATT
# B2: CAUGUGU (DNA:RNA)
# RNA: B1 RNA with A25C, U26A, G27U
# DNA 1: CAATCTGAATTCCGGTCTCCC
# DNA 2: TGGTGGCTACGACGGGATT
# B3: AGAAGGC (DNA:RNA)
# RNA: B1 RNA with U26G, G27A, G28A, U29G, U31C
# DNA 1: CAATCTGAATTCCGGTCTCCC
# DNA 2: TGGTGGCTACGACGGGATT
# B4: GAAUGAG (DNA:RNA)
# RNA: GGGAGACCGGAAUUCAGAUUGUCCGAAUGAGUUAAAUCCCGUCGUAGCCACCA
# DNA 1: CAATCTGAATTCCGGTCTCCC
# DNA 2: TGGTGGCTACGACGGGATT
# B5: GCGUCGU (DNA:RNA)
# RNA: B1 RNA with A25G, U26C, G28U, U29C
# DNA 1: CAATCTGAATTCCGGTCTCCC
# DNA 2: TGGTGGCTACGACGGGATT
# B6: AUGCCGG (DNA:RNA)
# RNA: B1 RNA with G28C, U29C, U31G
# DNA 1: CAATCTGAATTCCGGTCTCCC
# DNA 2: TGGTGGCTACGACGGGATT
# B7: AGCGCGG (DNA:RNA)
# RNA: B1 RNA with U26G, G27C, U29C, U31G
# DNA 1: CAATCTGAATTCCGGTCTCCC
# DNA 2: TGGTGGCTACGACGGGATT
# B8: AGAACUA (DNA:RNA)
# RNA: B1 RNA with U26G, G27A, G28A, U29C, G30U, U31A
# DNA 1: CAATCTGAATTCCGGTCTCCC
# DNA 2: TGGTGGCTACGACGGGATT
# B9: UGCCUGC (DNA:RNA)
# RNA: B1 RNA with A25U, U26G, G27C, G28C, U31C
# DNA 1: CAATCTGAATTCCGGTCTCCC
# DNA 2: TGGTGGCTACGACGGGATT
# B10: UGAUUAA (DNA:RNA)
# RNA: B4 RNA with G25U, A26G, G29U, G31A
# DNA 1: CAATCTGAATTCCGGTCTCCC
# DNA 2: TGGTGGCTACGACGGGATT
# B11: UGAUCGA (DNA:RNA)
# RNA: B4 RNA with G25U, A26G, G29C, A30G, G31A
# DNA 1: CAATCTGAATTCCGGTCTCCC
# DNA 2: TGGTGGCTACGACGGGATT
# B12: UGGUUGU (DNA:RNA)
# RNA: B1 RNA with A25U, U26G, G28U
# DNA 1: CAATCTGAATTCCGGTCTCCC
# DNA 2: TGGTGGCTACGACGGGATT
# B13: UGAUUGA (DNA:RNA)
# RNA: B1 RNA with A25U, U26G, G27A, G28U, U31A
# DNA 1: CAATCTGAATTCCGGTCTCCC
# DNA 2: TGGTGGCTACGACGGGATT
# B14: UGGUUUG (DNA:RNA)
# RNA: B1 RNA with A25U, U26G, G28U, G30U, U31G
# DNA 1: CAATCTGAATTCCGGTCTCCC
# DNA 2: TGGTGGCTACGACGGGATT
# B15: UGCCCGC (DNA:RNA)
# RNA: B1 RNA with A25U, U26G, G27C, G28C, U29C, U31C
# DNA 1: CAATCTGAATTCCGGTCTCCC
# DNA 2: TGGTGGCTACGACGGGATT
# B16: UGCCUGA (DNA:RNA)
# RNA: B1 RNA with A25U, U26G, G27C, G28C, U31A
# DNA 1: CAATCTGAATTCCGGTCTCCC
# DNA 2: TGGTGGCTACGACGGGATT
# B17: CGAUCGA (DNA:RNA)
# RNA: B4 RNA with G25C, A26G, G29C, A30G, G31A
# DNA 1: CAATCTGAATTCCGGTCTCCC
# DNA 2: TGGTGGCTACGACGGGATT
# B18: UGAUCCG (DNA:RNA)
# RNA: B4 RNA with G25U, A26G, G29C, A30C
# DNA 1: CAATCTGAATTCCGGTCTCCC
# DNA 2: TGGTGGCTACGACGGGATT
# B19: UGUUUGG (DNA:RNA)
# RNA: B1 RNA with A25U, U26G, G27U, G28U, U31G
# DNA 1: CAATCTGAATTCCGGTCTCCC
# DNA 2: TGGTGGCTACGACGGGATT
# B20: UGCCUCG (DNA:RNA)
# RNA: B1 RNA with A25U, U26G, G27C, G28C, G30C, U31G
# DNA 1: CAATCTGAATTCCGGTCTCCC
# DNA 2: TGGTGGCTACGACGGGATT
# B21: UGUCCGA (DNA:RNA)
# RNA: B1 RNA with A25U, U26G, G27U, G28C, U29C, U31A
# DNA 1: CAATCTGAATTCCGGTCTCCC
# DNA 2: TGGTGGCTACGACGGGATT
# B22: CCAGGCU (DNA:RNA)
# RNA: B1 RNA with A25C, U26C, G27A, U29G, G30C
# DNA 1: CAATCTGAATTCCGGTCTCCC
# DNA 2: TGGTGGCTACGACGGGATT
# B23: UAGUUGG (DNA:RNA)
# RNA: B1 RNA with A25U, U26A, G28U, U31G
# DNA 1: CAATCTGAATTCCGGTCTCCC
# DNA 2: TGGTGGCTACGACGGGATT
# B24: CCAAUAG (DNA:RNA)
# RNA: B4 RNA with G25C, A26C, U28A, G29U
# DNA 1: CAATCTGAATTCCGGTCTCCC
# DNA 2: TGGTGGCTACGACGGGATT
# B25: UCAAGAG (DNA:RNA)
# RNA: B4 RNA with G25U, A26C, U28A
# DNA 1: CAATCTGAATTCCGGTCTCCC
# DNA 2: TGGTGGCTACGACGGGATT
# B26: GUUUUAG (DNA:RNA)
# RNA: B4 RNA with A26U, A27U, G29U
# DNA 1: CAATCTGAATTCCGGTCTCCC
# DNA 2: TGGTGGCTACGACGGGATT
# B27: GCGGAGC (DNA:RNA)
# RNA: B1 RNA with A25G, U26C, U29A, U31C
# DNA 1: CAATCTGAATTCCGGTCTCCC
# DNA 2: TGGTGGCTACGACGGGATT
# B28: CCUUACC (DNA:RNA)
# RNA: B4 RNA with G25C, A26C, A27U, G29A, A30C, G31C
# DNA 1: CAATCTGAATTCCGGTCTCCC
# DNA 2: TGGTGGCTACGACGGGATT
# B29: CCGUAGA (DNA:RNA)
# RNA: B1 RNA with A25C, U26C, G28U, U29A, U31A
# DNA 1: CAATCTGAATTCCGGTCTCCC
# DNA 2: TGGTGGCTACGACGGGATT
# B30: UGGUGCC (DNA:RNA)
# RNA: B4 RNA with G25U, A26G, A27G, A30C, G31C
# DNA 1: CAATCTGAATTCCGGTCTCCC
# DNA 2: TGGTGGCTACGACGGGATT
# B31: UGGUUCC (DNA:RNA)
# RNA: B1 RNA with A25U, U26G, G28U, G30C, U31C
# DNA 1: CAATCTGAATTCCGGTCTCCC
# DNA 2: TGGTGGCTACGACGGGATT
# B32: GUCCUGG (DNA:RNA)
# RNA: B1 RNA with A25G, G27C, G28C, U31G
# DNA 1: CAATCTGAATTCCGGTCTCCC
# DNA 2: TGGTGGCTACGACGGGATT
# B33: UGCCUGG (DNA:RNA)
# RNA: B1 RNA with A25U, U26G, G27C, G28C, U31G
# DNA 1: CAATCTGAATTCCGGTCTCCC
# DNA 2: TGGTGGCTACGACGGGATT
# B34: UGUCCCG (DNA:RNA)
# RNA: B4 RNA with G25U, A26G, A27U, U28C, G29C, A30C
# DNA 1: CAATCTGAATTCCGGTCTCCC
# DNA 2: TGGTGGCTACGACGGGATT
# B35: UGUAGCC (DNA:RNA)
# RNA: B4 RNA with G25U, A26G, A27U, U28A, A30C, G31C
# DNA 1: CAATCTGAATTCCGGTCTCCC
# DNA 2: TGGTGGCTACGACGGGATT
# B36: GUGCCUG (DNA:RNA)
# RNA: B1 RNA with A25G, G28C, U29C, G30U, U31G
# DNA 1: CAATCTGAATTCCGGTCTCCC
# DNA 2: TGGTGGCTACGACGGGATT
# B37: UUGCCUG (DNA:RNA)
# RNA: B1 RNA with A25U, G28C, U29C, G30U, U31G
# DNA 1: CAATCTGAATTCCGGTCTCCC
# DNA 2: TGGTGGCTACGACGGGATT
# B38: UGUGCCG (DNA:RNA)
# RNA: B1 RNA with A25U, U26G, G27U, U29C, G30C, U31G
# DNA 1: CAATCTGAATTCCGGTCTCCC
# DNA 2: TGGTGGCTACGACGGGATT
# B39: UGCUGGU (DNA:RNA)
# RNA: B1 RNA with A25U, U26G, G27C, G28U, U29G
# DNA 1: CAATCTGAATTCCGGTCTCCC
# DNA 2: TGGTGGCTACGACGGGATT
# B40: UGUUGCC (DNA:RNA)
# RNA: B4 RNA with G25U, A26G, A27U, A30C, G31C
# DNA 1: CAATCTGAATTCCGGTCTCCC
# DNA 2: TGGTGGCTACGACGGGATT
# B41: UGGUUCG (DNA:RNA)
# RNA: B1 RNA with A25U, U26G, G28U, G30C, U31G
# DNA 1: CAATCTGAATTCCGGTCTCCC
# DNA 2: TGGTGGCTACGACGGGATT
# Target: T1, RBFOX1 RRM
# Experiment: EMSA; HiTS-Eq, 1 nM pool, 10 min; buffer printed only for the single-RNA assays: 10 mM Tris pH 7.5, 150 mM NaCl, 3.4 mM EDTA, 0.001% NP-40, 30 C
# Conditions: tags: His6 N-terminal (pET28a); label: 5' 32P
# Outline: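 A pool of RNA with 7 randomized nucleotides, 5′-radiolabelled and with DNA-annealed flanks, was equilibrated at 1 nM for 10 min in 50 µL with purified RbFox RRM, wild type or mutant, across increasing protein concentrations. Free RNA was separated by 8% native PAGE, excised, reverse-transcribed, barcoded by PCR and sequenced. Relative association constants were obtained from read-count changes of each RNA species versus the control reaction and normalised to the cognate motif.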
row,Binder,binding signal
1,B1,0.0152 KA relative to UGCAUGU
2,B2,0.0132 KA relative to UGCAUGU
3,B3,0.00991 KA relative to UGCAUGU
4,B4,0.0255 KA relative to UGCAUGU
5,B5,0.0171 KA relative to UGCAUGU
6,B6,0.0153 KA relative to UGCAUGU
7,B7,0.0172 KA relative to UGCAUGU
8,B8,0.00165 KA relative to UGCAUGU
9,B9,0.0698 KA relative to UGCAUGU
10,B10,0.00933 KA relative to UGCAUGU
11,B11,0.0347 KA relative to UGCAUGU
12,B12,0.0314 KA relative to UGCAUGU
13,B13,0.028 KA relative to UGCAUGU
14,B14,0.0372 KA relative to UGCAUGU
15,B15,0.0206 KA relative to UGCAUGU
16,B16,0.0398 KA relative to UGCAUGU
17,B17,0.0185 KA relative to UGCAUGU
18,B18,0.0149 KA relative to UGCAUGU
19,B19,0.0271 KA relative to UGCAUGU
20,B20,0.0235 KA relative to UGCAUGU
21,B21,0.0182 KA relative to UGCAUGU

row,Binder,binding signal
1,B22,0.00926 KA relative to UGCAUGU
2,B23,0.0164 KA relative to UGCAUGU
3,B24,0.00034 KA relative to UGCAUGU
4,B25,0.00877 KA relative to UGCAUGU
5,B26,0.0145 KA relative to UGCAUGU
6,B27,0.0117 KA relative to UGCAUGU
7,B28,0.00281 KA relative to UGCAUGU
8,B29,0.00944 KA relative to UGCAUGU
9,B30,0.0219 KA relative to UGCAUGU
10,B31,0.0214 KA relative to UGCAUGU
11,B32,0.0183 KA relative to UGCAUGU
12,B33,0.0474 KA relative to UGCAUGU
13,B34,0.0122 KA relative to UGCAUGU
14,B35,0.0129 KA relative to UGCAUGU
15,B36,0.0397 KA relative to UGCAUGU
16,B37,0.0452 KA relative to UGCAUGU
17,B38,0.0199 KA relative to UGCAUGU
18,B39,0.028 KA relative to UGCAUGU
19,B40,0.0243 KA relative to UGCAUGU
20,B41,0.0375 KA relative to UGCAUGU

# From publication PMC9911399, “Two distinct binding modes provide the RNA-binding protein RbFox with extraordinary sequence specificity”
